# From PubChem BioAssay AID504832 (National Center for Advancing Translational Sciences (NCATS), 2011)
# The whole screen tested about 310,000 compounds, of which about 18,000 (5.8%) were called active. Roughly 22% stayed inconclusive and do not appear here. What follows is part of a selection rich in actives, with near analogues and random picks from the rest. A call without a number means that no potency is given here. A number with no mark means an inactive call. Calls follow the shape of the dose curve; as a rule, active = well fitted inhibition curve with a large enough effect; inconclusive = small, poorly fitted or top-dose-only effect, or another doubt; inactive = no such curve, though single readings can be large or run the other way.
# Assay: Primary qHTS for delayed death inhibitors of the malarial parasite plastid, 48 hour incubation
# Conditions: P. falciparum luciferase growth in erythrocytes; series mostly up to 28.7 µM
# In short: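 First compound was added to culture medium, then infected red cells at 0.1% parasitemia and 2% hematocrit (final). After incubation at 37 C under 5% CO2, luciferase detection reagent was dispensed and light output recorded.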
# Potency is read from the fitted curve at half-maximal effect.
Compound,Potency,"activity change, negative = inhibition"
O=C(c1cccnc1NCc1ccccc1)N1CCOCC1,inactive,
CCOc1ccc(C(=O)Nc2ccc(S(=O)(=O)Nc3cc(C)on3)cc2)cc1,inactive,
C=CCn1c(=NC(=O)c2cccs2)sc2cc(NC(C)=O)ccc21,inactive,
O=C(c1ccc(Br)o1)N1CCN(CCOc2ccccc2)CC1,inactive,
O=C(c1cccs1)N1CCN(C(=O)N2CCOCC2)CC1,inactive,
O=S(=O)(c1ccc2c(c1)OCCO2)N1CCc2ccccc21,inactive,
Cc1ccc(-n2ncc3c2CC(C)(C)CC3NC(=O)CCc2cnn(C)c2)cc1 (configuration not stated),inactive,
CC(C)CC(=O)NC(=S)NNC(=O)c1cccc([N+](=O)[O-])c1,14.7 µM (active),
Cc1ccccc1C(=O)N1CCC(C(=O)Oc2ccc(C#N)cc2)CC1,inactive,
CC1=C(C(=O)OCC2CCCCC2)C(c2ccc(F)cc2)NC(=O)N1 (configuration not stated),inactive,
CCOC(=O)C1=C(CNC2CCCCC2)NC(=O)NC1c1cc(C)ccc1C (configuration not stated),10.4 µM (active),
O=C(NC(=S)NC1CCS(=O)(=O)C1)c1cccc([N+](=O)[O-])c1 (configuration not stated),inactive,
COc1cc(C(C)=O)ccc1OC(C)C(=O)Nc1ccc(S(=O)(=O)N2CCCC2)cc1 (configuration not stated),inactive,
O=C1C(=O)N(CCN2CCOCC2)C(c2cccc(Cl)c2)/C1=C(/O)c1ccc2c(c1)OCO2 (configuration not stated),inactive,
CC(C)c1ccc(C(=O)OC2CCOC2=O)cc1 (configuration not stated),inactive,
CC1CCN(C(=O)C2CCN(S(=O)(=O)N3CCC4(CC3)OCCO4)CC2)CC1,inactive,
CN(C(=O)COC(=O)c1nc(Cl)ccc1Cl)C1CCS(=O)(=O)C1 (configuration not stated),inactive,
Cc1ccc(S(=O)Cc2ccc(C(=O)N3CCN(C4CCCCC4)CC3)o2)cc1 (configuration not stated),inactive,
CCOc1ccc(CCNC(=O)CCc2nnc3ccc(N4CCCC4)nn23)cc1OCC,inactive,
O=C(CN1CCCCC1)Nc1ccccc1C(=O)NC1CC1,inactive,
Cc1ccc(NC(=O)CNCc2ccccn2)cc1S(=O)(=O)N(C)C,16.5 µM (active),
C[n+]1cc(-c2ccccc2)oc1-c1ccccc1,inactive,
CC1C(=O)N2CCCc3cc(S(=O)(=O)NCc4ccc(F)cc4)cc1c32 (configuration not stated),inactive,
Cc1sc2ncn(CC(=O)NCCCC(=O)N(C)Cc3ccccc3)c(=O)c2c1C,inactive,
CC(O)c1nc2ccccc2n1Cc1ccc([N+](=O)[O-])cc1 (configuration not stated),inactive,
Cc1c(C(=O)Nc2ccccn2)oc2ccc(Br)cc12,inactive,

Compound,Potency,"activity change, negative = inhibition"
O=C(COc1ccc2c3c(c(=O)oc2c1)CCCC3)NCC(O)c1ccccc1 (configuration not stated),inactive,
O=C(NCCCn1ccnc1)/C(=C\c1ccccc1F)NC(=O)c1ccccc1,inactive,
COc1ccc(C)cc1NC(=O)CNCc1cccs1,inactive,
Cc1cc(C)n(CCNS(=O)(=O)c2ccc(Cl)cc2)n1,inactive,
Cc1nc2sc(C(c3ccco3)N3CCOCC3)c(O)n2n1 (configuration not stated),inactive,
CCOC(=O)Nc1ccc(NC(=O)OCC)cc1,inactive,
CCc1ccc2c(c1)C1(NN=C(c3ccccc3)S1)C(=O)N2 (configuration not stated),3.7 µM (active),
Oc1c(C(c2ccccn2)N2CCOCC2)ccc2cccnc12 (configuration not stated),9.28 µM (active),
CCOC(=O)C1=C(c2ccccc2)NC(=O)NC1c1cc(OC)c(OC)cc1OC (configuration not stated),inactive,
O=C(CN1C(=O)NC2(CCCCC2)C1=O)NCCc1c[nH]c2ccccc12,inactive,
Cc1c(C)c2ccc(OCC(=O)N3CCN(c4cccc(Cl)c4)CC3)cc2oc1=O,inactive,
CC(=O)c1cccc(CN2CCC(CO)(Cc3ccccc3)CC2)c1,inactive,
COc1ccc(C(=O)N2CCc3cc(OC)c(OC)cc3C2c2cccc([N+](=O)[O-])c2)cc1 (configuration not stated),6.57 µM (active),
CC(NCC(=O)Nc1ccccc1C(=O)NC1CC1)c1ccccc1Cl (configuration not stated),9.28 µM (active),
CC1CCN(C(=O)c2cccc(S(=O)(=O)N3CCCc4ccccc43)c2)CC1,inactive,
CCOC(=O)c1c(N)n(Cc2ccccc2)c2nc3ccccc3nc12,9.28 µM (active),
Cn1c(CCc2ccccc2)nnc1SCC(N)=O,inactive,
CCc1noc(C)c1C(=O)N1CCCSC1=Nc1ccccc1OC,inactive,
Cc1cc(=O)oc2ccc(OCC(=O)O)cc12,inactive,
Cc1ccc(NC(=O)c2cccs2)cc1S(=O)(=O)N(C)C,inactive,
CN(Cc1ccccc1Cl)C(=O)C1CCC(=O)N(CCc2cccc(F)c2)C1 (configuration not stated),inactive,
O=c1c2ccccc2nc(CSc2nnnn2-c2ccccc2)n1-c1ccccc1,inactive,
CCC(=O)Nc1c(S(=O)(=O)c2ccccc2)c2nc3ccccc3nc2n1Cc1ccccc1,inactive,
Cc1cc(C(=O)Nc2nnc(C3CC3)s2)c(C)s1,inactive,
O=C(O)c1cccc(S(=O)(=O)N2CC=C(c3ccccc3)CC2)c1,inactive,
Cc1ccc(C(=O)Nc2ccc(C)c(S(=O)(=O)N(C)C)c2)s1,inactive,

Compound,Potency,"activity change, negative = inhibition"
CC1(C)CC(=O)CC2(C1)NCC(c1ccccc1Cl)c1c2[nH]c2ccccc12 (configuration not stated),10.4 µM (active),
O=C(Oc1cccc(C(=S)N2CCOCC2)c1)c1cccc(Cl)c1,inactive,
CC(=O)Nc1ccc(NS(=O)(=O)c2ccc3c(c2)NC(=O)CC(=O)N3)cc1,inactive,
CC(C)C[C@H](NC(=O)C1CCC(CNC(=O)[C@@H]2CCCN2C(=O)OC(C)(C)C)CC1)C(=O)O (some centres not stated),inactive,
Cc1nc(COc2cc3oc(=O)cc(C)c3cc2Cl)cs1,inactive,
NS(=O)(=O)c1ccc(CNC(=O)c2cccc(S(=O)(=O)N3CCc4ccccc43)c2)cc1,14.7 µM (active),
Cn1ccnc1SCC(=O)Nc1ccc2c(c1)OCCO2,inactive,
CCCc1cc(=O)[nH]c(SCC(=O)N2C(C)CCCC2C)n1 (configuration not stated),inactive,
COCCNC(=O)CN(Cc1ccco1)C(=O)CCC(=O)Nc1nccs1,inactive,
COc1ccc(NC(=O)c2cccc3c2C(=O)N(CC2CCCO2)C3)cc1OC (configuration not stated),inactive,
CC(C)(C)OC(=O)Nc1ccc([C@@H](NC(=O)OC(C)(C)C)C(=O)OC(C)(C)C)cc1,2.08 µM (active),
CC(Oc1ccccc1)C(=O)Nc1c2c(nn1-c1ccccc1)CS(=O)C2 (configuration not stated),inactive,
O=C(CN1CCN(c2nc(-c3ccccc3)cs2)CC1)NCc1ccc2c(c1)OCO2,inactive,
Cn1c(=O)n(C)c2cc(S(=O)(=O)N3CCCc4ccccc43)ccc21,inactive,
Cc1ccc(NS(=O)(=O)c2ccc(C(C)(C)C)cc2)cn1,inactive,
COc1cc2c(cc1OC)C(c1cccc([N+](=O)[O-])c1)=NCC2,inactive,
CCN(CC(=O)Nc1ccccc1OC)C(=O)CC1CC2CCC1C2 (configuration not stated),inactive,
CCCC(NC(=O)c1ccccc1)c1nc2ccccc2n1Cc1ccc(C(=O)OC)o1 (configuration not stated),13.1 µM (active),
Cc1ccc(C)c(NC(=O)c2cc(-c3cc(C)cc(C)c3O)n[nH]2)c1,,-16% [at 0.00184 µM]
CCCn1c(C(Cc2ccccc2)NC(=O)COC)nc2ccccc21 (configuration not stated),inactive,
COc1ccccc1C1SCCN1C(=O)c1ccc([N+](=O)[O-])cc1 (configuration not stated),inactive,
O=C(/C=C/c1cccs1)c1cc(Cl)ccc1OC(=O)N1CCOCC1,10.4 µM (active),
CCN(CC(=O)Nc1ccc(NC(C)=O)cc1)C(=O)C1CC(=O)N(Cc2ccc(C)cc2)C1 (configuration not stated),inactive,
CCCCCC(=O)NC(=S)NNC(=O)c1ccc([N+](=O)[O-])cc1,inactive,
Cc1ccc(OCCNC(=O)CNC(=O)c2ccc(C)c(C)c2)cc1,inactive,
CCCN1C(=O)C(Cc2nc3ccccc3c(=O)n2-c2ccccc2)c2cc(C)ccc21 (configuration not stated),13.1 µM (active),

Compound,Potency,"activity change, negative = inhibition"
O=c1cc(O)c(-c2cccc(C(F)(F)F)c2)c(Cl)[nH]1,inactive,
Cc1cc(=O)oc2cc(OCCC[n+]3ccccc3)ccc12,5.22 µM (active),
COc1ccccc1/C=C/CN1CCC(CO)(Cc2ccccc2)CC1,11.7 µM (active),
CCCc1nc2ccccc2c(=O)n1/N=C/c1ccc(O)c(O)c1,inactive,
C[C@H](NC(=O)OC(C)(C)C)c1nnc(SCC(=O)Nc2ccc(Br)cc2)o1,inactive,
CN1CCN(S(=O)(=O)c2cccc(C(=O)N3CCc4ccccc43)c2)CC1,inactive,
C=CCn1c(=NC(=O)c2ccc(S(=O)(=O)N3CCCC3)cc2)sc2cc(NC(C)=O)ccc21,1.85 µM (active),
COc1ccc(CC2(CO)CCN(Cc3cnn(C)c3)CC2)cc1,inactive,
Cc1ccc(S(=O)(=O)CC(=O)Nc2nnc(C)s2)cc1,inactive,
O=C1Nc2ccccc2C12Nc1ccccc1S2 (configuration not stated),inactive,
COc1cccc(-c2nnc(SCCOc3ccc4c(C)cc(=O)oc4c3)o2)c1,inactive,
N#C[C@]1(S(=O)(=O)c2ccccc2)C[C@@H]2ON=C(c3cccc(Br)c3)[C@@H]2C1,inactive,
Cc1ccccc1/C=C\c1nc(O)c([N+](=O)[O-])c(=O)[nH]1,,-10.1% [at 0.00184 µM]
O=C(Nc1sc2c(c1C(=O)O)CCC2)c1ccccc1F,inactive,
CC(C)c1ccc(S(=O)(=O)NC2CCCC2)cc1,inactive,
CCC(C)(C)NC(=O)CN(C(=O)CCC(=O)Nc1nccs1)c1ccc2c(c1)OCO2,inactive,
O=C(COc1ccccc1Cl)Nc1ccccc1C(=O)NC1CC1,inactive,
COCC(C)OC(=O)c1c(N)n(CCCN2CCOCC2)c2nc3ccccc3nc12 (configuration not stated),inactive,
COCCN1CCn2c(nc3cc(NS(C)(=O)=O)ccc32)C1,inactive,
CC1CCCC(C)N1C(=O)CN1CCN(c2nc(-c3ccc(F)cc3)cs2)CC1 (configuration not stated),11.7 µM (active),
O=c1[nH]c(/C=C\c2cccc(C(F)(F)F)c2)nc(O)c1[N+](=O)[O-],9.28 µM (active),
CCc1ccc2c(c1)C(c1ccc([N+](=O)[O-])cc1)=NNC(c1ccccc1)=N2,inactive,
Cc1ccc(NC(=O)c2cccc(S(=O)(=O)N3CCCc4ccccc43)c2)nc1,4.15 µM (active),
NC(=O)C1CCCN(CC(=O)N2CCN(c3ccccc3)CC2)C1 (configuration not stated),inactive,
